# mut p53 react – mutant p53 pathway re-activators, primary screen, cell-based, SW480, luciferase, single point, HTS; 1.5% of 28,000 active; activation, % at 9.98 µM; SW480 PUMA-promoter luciferase, p53 mutant reactivation; in the data active = activation above about 52%; inconclusive = no clear call, values can overlap the other calls
# ID4 binder – binders of human ID4 protein, primary screen, biochemical, small molecule microarray, single point | Flag-ID4 binding, fluorescence F/B | calls only | 1.2% of 31,000 active; call rule not given here;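 note: a binder raises fluorescence above local background on the spot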
# Target sequence (P47928 whole entry, looked up): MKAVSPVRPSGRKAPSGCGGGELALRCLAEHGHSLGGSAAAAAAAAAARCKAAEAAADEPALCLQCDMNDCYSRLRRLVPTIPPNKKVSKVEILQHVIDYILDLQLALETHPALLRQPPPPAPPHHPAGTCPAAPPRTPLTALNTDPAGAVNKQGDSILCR
# * marks the source's active call; other numbers are inactive results; i = inactive; ? = inconclusive; / = no result shown; + = active, no number. Sampled rows, rich in hits. Any-hit rate of the full collection: about 2.2%.
SMILES,mut p53 react,ID4 binder
Cc1ccc(NC(=O)COc2ccc(Cl)c(C)c2)c([N+](=O)[O-])c1,59.4*,i
C[C@H]1CN([C@@H](C)CO)C(=O)Cc2cc(NC(=O)Cc3ccccc3)ccc2O[C@H]1CN(C)S(=O)(=O)c1cn(C)cn1,8.1,i
Cc1nonc1OCCNc1cc(N2CCCC2)ccc1[N+](=O)[O-],89.4*,i
O=C(NCCC(c1ccc(F)cc1)c1ccco1)c1cccs1 (stereo not given),50.4*,i
CC(C)CC#Cc1ccc2c(c1)O[C@H](CN(C)C(=O)Cc1ccccn1)[C@H](C)CN([C@@H](C)CO)S2(=O)=O,-7.7,i
OCc1c[nH]c2ccccc12,-9.3,i
CCc1ccc(OCC(=O)Nc2ccc3oc(-c4ccccc4F)nc3c2)cc1,-28.7,i
Cc1nc(SCC(=O)c2ccccc2)c2sc3nc4c(cc3c2n1)COC(C)(C)C4,91.1*,i
COc1ccccc1NC(=O)CSc1ccccn1,26.7,i
Cc1cccnc1NC(=S)NC(=O)c1cncc(Br)c1,108.2*,i
Cc1ccc(-c2nc(SCC(=O)c3ccccc3)n[nH]2)cc1,43.5,i
C[C@H]1[C@H](C)CC[C@]2(C(=O)O)CC[C@]3(C(=O)O)C(=CCC4[C@@]5(C)CC[C@H](O[C@@H]6O[C@@H](C)[C@H](O)[C@@H](O)[C@H]6O)C(C)(C)C5CC[C@]43C)[C@H]12 (stereo not given in full),10.0,i
COc1cc(NC(=O)COc2cccc(C)c2)c(OC)cc1Cl,35.1,i
Cc1noc(C)c1S(=O)(=O)N(C)C[C@@H]1OCc2cnnn2CCCC(=O)N([C@@H](C)CO)C[C@@H]1C,-1.7,+
CCN(CC)CC(=O)Nc1sc2c(c1C(=O)Nc1ccccc1)CCC2,-5.0,i
COc1ccc(NC(=O)CSc2ccccn2)c([N+](=O)[O-])c1,62.0*,i
COc1ccc(C(=O)n2nc(-c3ccc(Cl)cc3)nc2NCc2ccco2)cc1,117.9*,i
Cc1ccc(-c2cc(C(=O)NCc3cccnc3)no2)cc1,91.3*,i
CC(C)CNC(=O)C(=O)NCc1ccccn1,1.8,i
O=c1n(-c2ccc(F)cc2)nc2n1CCCN2,66.9*,i
C[C@H](CO)N1C[C@H](C)[C@H](CN(C)CC2CC2)Oc2ccc(NC(=O)CCC(F)(F)F)cc2C1=O,/,i
CC(=O)Nc1ccc(NC(=O)COc2ccccc2C(=O)Nc2cccc(C)c2C)cc1,-15.0,+
O=C(c1cccs1)n1nc(-c2ccc(Cl)cc2)nc1NCc1ccco1,101.8*,i
CC(C)(C)c1cc(NC(=O)CSc2nnnn2-c2ccccc2)cc(C(C)(C)C)c1,-17.7,i
O=C(Nc1cc(-c2ccc(Cl)cc2)nn1-c1ccc(F)cc1)C1CCC1,1.0,i
SMILES,mut p53 react,ID4 binder
CCn1c(SCC(=O)Nc2ccc(C(=O)O)cc2)nnc1-c1ccc(C)cc1,-2.2,i
CC(=O)O[C@@H]1[C@@H](O)[C@H](C)O[C@@H](O[C@H]2[C@@H]3C=CO[C@@H](O[C@@H]4O[C@H](CO)[C@@H](O)[C@H](O)[C@H]4O)[C@@H]3[C@@]3(CO)O[C@@H]23)[C@@H]1OC(=O)/C=C/c1ccc(O)cc1,-8.6,i
COc1cc2c(cc1C(F)(F)F)N(C(=O)Nc1cc(F)cc(-c3cccnc3)c1)CC2,-69.6,i
Cc1ccc2nc(-c3ccccn3)cc(C(=O)Nc3ccc(S(=O)(=O)N4CCOCC4)cc3)c2c1,4.5,+
COc1ccc(-c2nc3ccccc3s2)cc1NC(=O)COc1ccc(C(C)C)cc1,48.4,i
C[C@@H]1CCCCO[C@@H](CN(C)S(=O)(=O)c2cccs2)[C@@H](C)CN([C@@H](C)CO)C(=O)c2cc(NC(=O)CCCN(C)C)ccc2O1,6.6,+
Cc1ccc2oc(-c3ccc(C)c(NC(=O)COc4ccc(Br)cc4)c3)nc2c1,64.5*,i
O=C(Nc1cccnc1)c1nc2ncccn2n1,-0.7,i
C[C@@H]1CN([C@H](C)CO)C(=O)CCCn2nncc2CO[C@@H]1CN(C)C(=O)c1ccccc1,5.9,i
O=C(COc1ccccc1CO)Nc1ccccc1,77.4*,i
C=C(C(=O)O)C(CCCCC(C)O)C(=O)O (stereo not given),3.7,i
Cc1ccccc1CN(C)C[C@@H]1OCc2cn(nn2)CCCC(=O)N([C@H](C)CO)C[C@H]1C,/,i
CCn1c(SCC(=O)Nc2ccc3c(c2)OCCO3)nc2sc(C)c(C)c2c1=O,5.7,i
O=C(COc1ccc(Cl)cc1)Nc1ncccn1,74.1*,i
CCCn1c2ccccc2c2nnc(SCCC(=O)O)nc21,6.8,i
O=C(COc1ccc(CO)cc1)Nc1ccc(F)cc1,22.5,i
O=C(O)CCC(=O)Nc1ccc(-c2nc3ccc(C(=O)c4ccccc4)cc3[nH]2)cc1,37.6,+
Cc1ccnc(NC(=O)COc2ccc(Cl)cc2)n1,?,i
Cn1c(NCc2ccco2)nc2c1c(=O)n(Cc1ccc(Cl)cc1)c(=O)n2C,2.6,i
Cc1ccc(Cl)c(OCC(=O)NCc2ccco2)c1,?,i
COc1ccc(C2NC(=S)NC(C)=C2C(=O)Nc2cc(OC)c(Cl)cc2OC)c(OC)c1 (stereo not given),6.3,i
Cc1ccccc1NC(=O)C(=O)NCc1ccccn1,35.7,i
C[C@H](CO)N1C[C@H](C)[C@H](CN(C)C(=O)Nc2ccc3c(c2)OCO3)Oc2c(NC(=O)Nc3ccc4c(c3)OCO4)cccc2C1=O,-1.5,/
Cc1cc(C(=O)Nc2cccc3c2O[C@@H](CN(C)CC2CC2)[C@H](C)CN([C@@H](C)CO)C3=O)n(C)n1,1.6,i
CC(=O)N1CCN(C(=S)c2ccc(-c3ccc(C)cc3)o2)CC1,54.9*,i
SMILES,mut p53 react,ID4 binder
C=C(C(=O)O)C(CCCCCCO)C(=O)O (stereo not given),-5.4,+
Cc1ccccc1C(=O)Nc1ccc2nc(SCC(=O)Nc3ccccc3)sc2c1,-12.1,i
O=C(CC1CCOCC1)Nc1ccc(I)cc1,62.6*,i
C[C@@H]1CN([C@H](C)CO)C(=O)c2cccc(NC(=O)Nc3ccc4c(c3)OCO4)c2O[C@H]1CN(C)C,60.0*,i
N#Cc1c(NC(=S)NC(=O)c2cncc(Br)c2)sc2c1CCCC2,17.0,i
CSc1nncc(-c2ccc(Cl)cc2)n1,63.2*,i
C[C@H](CO)N1C[C@H](C)[C@@H](CN(C)Cc2ccc(Oc3ccccc3)cc2)OCc2cnnn2CCCC1=O,1.4,i
COC(=O)c1ccc(NC(=O)CCC(=O)c2ccc(Br)cc2)cc1,-7.6,i
C[C@H](CO)N1C[C@H](C)[C@H](CN(C)S(=O)(=O)c2cn(C)cn2)OCCCC[C@H](C)Oc2ccc(NC(=O)Cc3ccccc3)cc2C1=O,1.5,i
Cn1c(SCC(=O)Nc2ccccc2F)nnc1-c1cc2ccccc2o1,22.2,i
Cc1cc(OCC(=O)Nc2ccc(CC#N)cc2)ccc1[N+](=O)[O-],8.6,i
Cc1ccccc1C(=O)Nc1ccc(OCC(=O)O)cc1,-7.8,+

# Bioassay records: PubChem, Broad Institute
